PKA-R1A act – activates the PKA-R1A holoenzyme complex; P00514+P68181; PKA-R1A dissociation, Cy5-IP20 fluorescence polarization; scaled: DMSO 0%, 113 µM cGMP 100%; 340,000 tested, 0.083% active; activation, % at 11.4 µM;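 active means percent activation above the mean of all tested compounds plus 3 SD, cut at about 19% in these data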;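 further: higher means more PKAc released from R1A so a rise in polarization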
PKA-R2B act – PKA-R2B complex activation; P22694+P31323; PKA-R2B holoenzyme dissociation, Cy5-IP20 fluorescence polarization; R2B truncated from residue 108, S112A mutant; 0% DMSO only, 100% 113 µM cGMP; activation, % at 11.4 µM; 340,000 tested, 0.079% active;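 active means activation above a cutoff set at the mean over all compounds plus 3 SD, cut at about 18% in these data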;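 further: higher means more holoenzyme dissociation and a rise in polarization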
TMEM16A inh – mouse TMEM16A channel inhibition, primary screen; Q8BHY3; HEK293 TMEM16A/YFP iodide influx fluorescence, ionomycin; normalized B-score (activity score, 25-100; higher = stronger inhibition) at 10 µM; 310,000 tested, 1.2% active; AID 588511;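 active means ratio plate-corrected score three or more library SD toward inhibition, starting fluorescence score within five deviations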;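 further: score derived from kinetic fluorescence span divided by baseline fluorescence per well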
CHT PAM – human CHT allosteric activation | B-score at 10 µM | 310,000 tested, 0.49% active | Q9GZV3 | CHT-expressing cells, membrane potential dye, choline EC20; stronger effect = higher value; LV-AA mutant CHT in HEK293 cells;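 active means initial fluorescence not abnormally high and integrated response B-score, plate-corrected, over 3 SD above library mean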
CHT block – inhibitors of human choline transporter CHT; Q9GZV3; CHT-expressing cells, membrane potential dye, choline response; stronger effect = lower value; B-score at 10 µM; 310,000 tested, 0.86% active; AID 488975;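 active means B-score over 3 SD under the library average, and starting fluorescence ratio not unusually high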;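 further: choline stimulus applied at its EC90 after an EC20 pre-addition; B-score computed on integrated fluorescence ratio after choline addition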
TMEM16A act – activators or potentiators of mouse TMEM16A chloride channel; Q8BHY3; HEK293 TMEM16A/YFP-H148Q/I152L, iodide quench fluorescence; stronger effect = lower value; B-score at 10 µM; 340,000 tested, 0.3% active; AID 623877;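 active means fluorescence-ratio B-score plate-corrected deviation score at least 3 library SD below zero, with starting fluorescence score within 5 deviations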;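 further: channel opened by trigger with iodide after compound preincubation; score built on the fluorescence ratio of max minus min over baseline; more negative score means more quench and so TMEM16A activation or potentiation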
Numbers stand for hits; 0 = inactive; - = no result given. Sampled rows, rich in hits. Any-hit rate of the full collection: about 2.5%.

SMILES	PKA-R1A act	PKA-R2B act	TMEM16A inh	CHT PAM	CHT block	TMEM16A act
O=C(CCCc1ccccc1)Nc1ccnn1C1CCN(Cc2ccccc2)CC1	0	0	0	0	0	0
Cc1cccc(N(C)S(=O)(=O)c2ccc(-c3cnc(C4CC4)o3)cc2)c1	0	0	0	7.3	0	0
CCC/C=C1/CCCOC(C(=O)NCc2ccc(C)o2)(C(F)(F)F)C1 (centres undefined)	0	0	-	-	-	0
N#Cc1nc(-c2ccccc2Cl)oc1NCc1ccco1	0	0	0	0	0	-4.7
Cc1ccc2c(CSc3nnc4ccccn34)cc(=O)oc2c1C	0	0	0	0	0	0
COc1ccc2cc(C#N)c(SCC(=O)N3CCCC3)nc2c1	0	0	0	0	0	0
COc1ccc(-c2nnc3ccc(SCC(=O)NCc4ccco4)nn23)cc1	0	0	0	0	0	0
CCOc1ccccc1N1Cc2ccccc2C1	0	0	0	0	0	-5.5
Cc1ccc(NC(=S)NCCSc2ccc(Cl)cc2)c(C)c1	0	0	0	0	0	0
Cc1cc(C)nc(SCC(=O)Nc2ccnc3ccccc23)n1	0	0	0	0	0	0
CCOc1ccc(Cc2c(C)[nH]c3ccc(C(=O)O)cc3c2=S)cc1	0	0	0	0	0	0
COc1cccc(CNn2cnnc2)c1OCc1ccc(F)cc1	0	0	100	0	0	0
COc1ccc(NC(=S)NCCN2CCOCC2)c(OC)c1	0	0	0	0	0	0
c1ccc2c(c1)CCCN2Cc1nnnn1CC1CCCO1 (centres undefined)	0	0	0	0	0	0
Cc1ccc(NS(=O)(=O)c2cccc(C(=O)NC3CCN(Cc4ccccc4)CC3)c2)c(C)c1	0	0	-	-	-	0
CN(C)CC1C2CCC(C2)C1O (centres undefined)	0	0	-	-	-	0
CN(c1ccccc1)S(=O)(=O)c1cccc(C(=O)NC2CCCCC2)c1	0	0	-	-	-	0
Cc1ccc(C(=O)NNC(=S)NC(=O)c2ccccc2)cc1	0	0	100	0	0	0
Cc1cc(C(=O)NC2CCCc3c2cnn3-c2ccc(C(C)(C)C)cc2)nn1C (centres undefined)	0	0	25	0	0	0
CC1(C)CC[C@]2(C(=O)O[C@@H]3OC(CO)[C@@H](O)[C@H](O)[C@H]3O)CC[C@]3(C)C(=CCC4[C@@]5(C)CC[C@H](O[C@@H]6OC(C(=O)O)[C@@H](O)[C@H](O)[C@H]6O)C(C)(C)C5CC[C@]43C)[C@@H]2C1 (some centres undefined)	0	0	-	-	-	-8.8
CC(C)(C)NC(=O)NC(=O)CN1CCN(c2ncc(C(F)(F)F)cc2Cl)CC1	0	0	25	0	0	0
Cc1ccsc1C(=O)N/N=C/c1ccc2c(c1)OCO2	0	0	0	0	0	0
Cc1ccc(NS(=O)(=O)c2cc([N+](=O)[O-])ccc2NNC(=S)Nc2cc(C)ccc2C)c(C)c1	0	0	100	0	0	0
C#CCOCCOCCOCCNc1nc(N2CCN(C(=O)[C@H](CCCCN)n3cc([C@@H](N)C(C)CC)nn3)CC2)nc(N2CCN(C(=O)[C@H](Cc3cc4ccccc4[nH]3)n3cc([C@@H](N)CC(C)C)nn3)CC2)n1 (some centres undefined)	0	0	0	0	0	-18
Cc1ccccc1-c1nc(CS(=O)(=O)CC(=O)NC2CC2)c(C)o1	0	0	0	0	0	0
SMILES	PKA-R1A act	PKA-R2B act	TMEM16A inh	CHT PAM	CHT block	TMEM16A act
COc1ccc(C(=O)C(C)OC(=O)c2nc3nccc(C)n3n2)cc1 (centres undefined)	0	0	-	-	-	0
COc1cccc(/C=N/N2CCN(C3c4ccccc4-c4ccccc43)CC2)c1O	0	0	0	0	0	0
CC(c1ccccc1)N1C(=O)c2ccc(C(=O)Nc3ccc(Br)cc3C(=O)O)cc2C1=O (centres undefined)	0	0	100	0	0	0
Cc1ccc(-c2n[nH]c(=O)c3ccccc23)cc1S(=O)(=O)NCCO	0	0	0	0	0	0
O=[N+]([O-])c1ccc(COc2cccc(CNc3ccc(F)cc3)c2)cc1	0	0	0	0	0	0
Cc1cc(C)cc(OCC(=O)N2N=C(C(F)(F)F)CC2(O)C(C)(C)C)c1 (centres undefined)	0	0	100	0	0	0
